Assay results as given in PubChem BioAssay (NCATS).
Where “and” joins values, the source holds several entries; their conditions need not be identical. Equal entries are not always repeated. Results filed as inconclusive are left out. Calls of active or inactive are those of the source. Unless noted, calls come from the whole dose curve; as a rule, active = well fitted curve in the direction sought with a large enough effect; inconclusive = small, poorly fitted or top-dose-only effect, or another doubt; inactive = no such curve, though single readings can be large; an effect the other way counts as inactive or inconclusive.

How the values were obtained:
[1] = molecular target: Alpha-galactosidase A (Homo sapiens) (UniProt P06280); experiment: Counterscreen for Glucocerebrosidase Inhibitors: qHTS Assay for Human alpha-Galactosidase at pH 4.5 (AID 992); note: 0% is about no effect
Sequence of Alpha-galactosidase A (Homo sapiens) (P06280 whole entry, looked up): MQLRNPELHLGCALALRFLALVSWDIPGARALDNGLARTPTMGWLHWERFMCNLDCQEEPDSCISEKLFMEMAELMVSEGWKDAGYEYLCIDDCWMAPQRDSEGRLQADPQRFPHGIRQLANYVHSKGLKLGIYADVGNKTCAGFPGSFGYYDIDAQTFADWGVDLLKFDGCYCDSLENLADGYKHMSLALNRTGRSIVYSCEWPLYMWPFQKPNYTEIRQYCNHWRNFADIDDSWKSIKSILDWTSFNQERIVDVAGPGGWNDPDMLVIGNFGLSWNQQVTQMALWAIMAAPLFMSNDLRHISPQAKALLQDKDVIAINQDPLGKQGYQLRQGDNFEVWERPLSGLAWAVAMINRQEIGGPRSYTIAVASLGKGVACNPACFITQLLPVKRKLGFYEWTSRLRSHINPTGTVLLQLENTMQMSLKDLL
How it was run: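 Read-out is 4-methylumbelliferone fluorescence (365 nm excitation, 440 nm emission) after a pH 10 NaOH/glycine stop. Reactions held 2 nM enzyme and 80 uM substrate at pH 4.5 for 20 min at room temperature.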

[2] = molecular target: Alpha-galactosidase (Coffea arabica) (UniProt Q42656); experiment: Counterscreen for Glucocerebrosidase Inhibitors: qHTS Assay for Coffee Bean alpha-Galactosidase at pH 5.9 (AID 998);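 note: plate controls were uninhibited enzyme for no effect and no-enzyme basal signal for full effect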
Sequence of Alpha-galactosidase (Coffea arabica) (Q42656 whole entry, looked up): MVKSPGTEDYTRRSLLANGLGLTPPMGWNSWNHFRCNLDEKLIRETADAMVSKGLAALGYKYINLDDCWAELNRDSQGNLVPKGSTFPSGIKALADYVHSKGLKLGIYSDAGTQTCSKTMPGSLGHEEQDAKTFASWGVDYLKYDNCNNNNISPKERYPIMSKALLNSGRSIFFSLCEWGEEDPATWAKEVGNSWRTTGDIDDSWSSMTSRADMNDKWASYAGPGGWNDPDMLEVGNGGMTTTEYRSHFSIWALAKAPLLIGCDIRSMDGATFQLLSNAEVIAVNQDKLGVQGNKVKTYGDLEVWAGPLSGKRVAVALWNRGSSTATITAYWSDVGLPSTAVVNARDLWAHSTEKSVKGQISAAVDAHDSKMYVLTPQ
How it was run: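 Green coffee bean enzyme (2 nM final) was incubated with compounds (0.7 nM–77 uM) and 4-methylumbelliferyl alpha-D-galactopyranoside (80 uM) in citrate buffer pH 5.9, 20 min at room temperature. High-pH stop; fluorescence 365/440 nm; AC50 from Hill fits.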

[3] = Validation of Assay for Modulators of Lamin A Splicing (AID 1459; active = well fitted curve in the direction sought with a large enough effect in the signal ratio; the % refers to the signal ratio;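 note: cells exposed to compound for two days before reading; 0% is about no effect; ratio rise marks activators and ratio drop marks inhibitors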)
How it was run: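 Dual-reporter HeLa S3 line (lamin A-EGFP minigene, DsRed2) treated with compounds 48 hrs, 0.5% DMSO final. Endpoint: EGFP/DsRed2 total intensity ratio from laser-scanning microplate cytometry.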

[4] = qHTS Assay for Lipid Storage Modulators (AID 1519; calls by dose curve; for activity change, negative = inhibition: % is set by controls: 0 for no effect and ±100 for the full control effect); conditions: Drosophila S3 cells, BODIPY lipid droplet/cell ratio, laser cytometry, cells loaded with oleic acid; for activity change, negative = inhibition: at 57.5 µM (top of the series)
How it was run: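 Cells seeded at 5,000 per well were treated with compounds over a concentration series and loaded with oleic acid (400 uM, as added). Lipid droplet fluorescence (488 nm excitation, 500-530 nm channel) was read by laser-scanning cytometry and normalized to 20 uM Triacsin C.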

[5] = molecular target: DNA repair nuclease/redox regulator APEX1 (Homo sapiens) (UniProt P27695); experiment: qHTS Validation Assay for Inhibitors of the Human Apurinic/apyrimidinic Endonuclease 1 (APE1) (AID 1705;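 note: TAMRA fluorescence gain over two minutes as APE1 cuts a quenched THF abasic duplex; % is set by controls: 0 for no effect and ±100 for the full control effect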)
Sequence of DNA repair nuclease/redox regulator APEX1 (Homo sapiens) (P27695 whole entry, looked up): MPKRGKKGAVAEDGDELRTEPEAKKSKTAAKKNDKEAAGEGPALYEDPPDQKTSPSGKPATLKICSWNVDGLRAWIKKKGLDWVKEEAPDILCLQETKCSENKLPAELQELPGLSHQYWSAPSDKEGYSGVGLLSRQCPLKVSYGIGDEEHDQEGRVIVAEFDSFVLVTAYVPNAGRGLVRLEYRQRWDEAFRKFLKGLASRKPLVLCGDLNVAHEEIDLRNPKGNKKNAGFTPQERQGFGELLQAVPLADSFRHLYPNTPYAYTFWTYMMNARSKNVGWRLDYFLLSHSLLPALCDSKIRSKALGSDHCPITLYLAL
How it was run: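 Substrate: 50 nM final fluorophore/quencher THF-abasic duplex. Enzyme preincubated with compounds 15 min, RT. Progress derived from fluorescence difference, third minus first kinetic read.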

[6] = Counterscreen for APE1 Inhibitors: Fluorescent Dye Displacement Validation Assay (AID 1707);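 note: plate controls were ThO with dsDNA and no compound for no effect and ThO without dsDNA for full effect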
How it was run: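 ThO 250 nM + dsDNA 50 nM (THF abasic site, 5'-TAMRA), Tris-HCl pH7.5/50mM NaCl/2 mM MgCl2/0.01% Tween-20; compounds pin-transferred; ex 480/em 540 nm endpoint. Neutral = no compound; no-DNA ThO wells = negative control.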

[7] = qHTS for differential inhibitors of proliferation of Plasmodium falciparum line 7G8 (AID 1815);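 note: parasite growth measured after three days of incubation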; note: potency is the fitted concentration of half-maximal effect;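 for activity change, negative = inhibition: plate controls were vehicle wells for no effect and reference inhibitor wells for full effect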
[8] = qHTS for differential inhibitors of proliferation of Plasmodium falciparum line GB4 (AID 1816); conditions: Potency: Plasmodium falciparum GB4 proliferation inhibition;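 note: parasite growth measured after 72 h incubation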; note: potency is the fitted concentration of half-maximal effect;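 for activity change, negative = inhibition: 0% = vehicle DMSO and -100% = reference inhibitor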
[9] = qHTS for differential inhibitors of proliferation of Plasmodium falciparum line 3D7 (AID 1876); note: potency is the fitted concentration of half-maximal effect
[10] = qHTS for differential inhibitors of proliferation of Plasmodium falciparum line D10 (AID 1877);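 note: parasites grown with compound for 72 h before DNA staining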; note: potency is the fitted concentration of half-maximal effect;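 for activity change, negative = inhibition: plate controls were vehicle wells for no effect and reference inhibitor wells for full effect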
[11] = qHTS for differential inhibitors of proliferation of Plasmodium falciparum line Dd2 (AID 1882); conditions: Potency: Plasmodium falciparum Dd2 proliferation inhibition; note: nearly all actives have a fitted effect of over 65% in size; note: potency is the fitted concentration of half-maximal effect;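 for activity change, negative = inhibition: plate controls were DMSO vehicle for no effect and 0.29 µM artemisinin for full effect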
How it was run: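 Dd2-infected erythrocytes (0.3% parasitemia, 2.5% hematocrit final) incubated with compound 72 h at 37 C, 5% CO2; lysed with saponin/Triton buffer containing SYBR Green I, incubated overnight in the dark, then read by fluorescence (485/535 nm). Normalized to 0.29 uM artemisinin and DMSO.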

[12] = qHTS for differential inhibitors of proliferation of Plasmodium falciparum line W2 (AID 1883); conditions: Potency: Plasmodium falciparum W2 proliferation inhibition;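 note: parasites grown with compound for 72 h before lysis and staining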; note: potency is the fitted concentration of half-maximal effect;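 for activity change, negative = inhibition: 0% = vehicle wells and -100% = control inhibitor wells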
[13] = qHTS for differential inhibitors of proliferation of Plasmodium falciparum line HB3 (AID 1886); conditions: Potency: Plasmodium falciparum HB3 proliferation inhibition;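 note: parasites grown with compound for 72 h before SYBR Green readout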; note: potency is the fitted concentration of half-maximal effect;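 for activity change, negative = inhibition: plate controls were vehicle for no effect and reference inhibitor for full effect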
[14] = molecular target: Endonuclease 4 (Escherichia coli (strain K12)) (UniProt P0A6C1); experiment: Counterscreen for APE1 Inhibitors: qHTS Validation Assay for Inhibitors of Endonuclease IV (AID 1708); note: % is set by controls: 0 for no effect and ±100 for the full control effect
How it was run: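 Concentration-response counterscreen run identically to the APE1 assay: 15 min room-temperature preincubation of 2 nM enzyme with compound, reaction started with 50 nM quenched abasic DNA, progress taken from kinetic fluorescence.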

[15] = molecular target: alpha-glucosidase (Oryza sativa, rice) (UniProt Q653V4); experiment: Counterscreen for Glucocerebrosidase Inhibitors: qHTS Assay for Rice alpha-Glucosidase at pH 5.0 (AID 997);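 note: 0% = full activity with enzyme and -100% = basal without enzyme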
How it was run: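 Rice alpha-glucosidase (4 nM final) with 400 uM 4-methylumbelliferyl-alpha-D-glucopyranoside in citrate buffer pH 5.0, 20 min at room temperature, stopped at pH 10; fluorescence 365/440 nm, compounds 0.7 nM–77 uM, AC50 from Hill fits.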

[16] = qHTS Assay for Modulators of Human Peripheral Myelin Protein 22 (PMP22) Expression/Activity (AID 1967; active = well fitted curve in the direction sought with a large enough effect in the signal ratio; the % refers to the signal ratio;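 note: 0% = untreated cells and 100% end not stated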)
How it was run: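 Engineered MSC80 cells, Pmp22-promoter green and EF-alpha red luciferase reporters; 24h compound treatment at 37 °C. Concentration-response fits on green, red and ratio signals, each overlap-corrected, with %Activity normalized to untreated wells.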

[17] = measured here: cell count channel max response
[18] = measured here: lipid channel max response

NNC(=O)c1ccc(O)cc1
-15.4%: max response [4, 18]
-17.6%: max response [4, 17]
inactive: outcome [1] | outcome [2] | outcome [3] | activity change, negative = inhibition [4] 0.0246% | Potency [5] | Potency [6] | Potency [7] | Potency [8] | Potency [9] | Potency [10] | Potency [11] | Potency [12] | Potency [13]

OCc1cnc[nH]1
active: Potency [8] 7.94 µM | Potency [13] 10 µM
inactive: outcome [1] | outcome [2] | outcome [3] | activity change, negative = inhibition [4] 1.18% | Potency [6] | Potency [14] | Potency [11]
9.78%: max response [4, 18]
7.21%: max response [4, 17]

CCCN(CCC)C1Cc2cc(OC)c(OC)cc2C1
inactive: outcome [1] | outcome [15] | outcome [2] | outcome [3] | activity change, negative = inhibition [4] -0.96% | Potency [5] | Potency [6] | Potency [14] | Potency [7] | Potency [9] | Potency [10] | Potency [11] | Potency [12] | Potency [13] | outcome [16]
-31.4%: max response [4, 18]
-27.4%: max response [4, 17]

CCCn1c(C)c(C(=O)c2ccc3ccccc3c2)c2ccccc21
inactive: outcome [1] | outcome [15] | outcome [2] | outcome [3] | activity change, negative = inhibition [4] -0.784% | Potency [5] | Potency [6] | Potency [11]
16.6%: max response [4, 18]
17.8%: max response [4, 17]
active: Potency [7] 7.94 µM | Potency [8] 10 µM | Potency [9] 10 µM | Potency [10] 14.1 µM | Potency [12] 10 µM | Potency [13] 12.6 µM

CN1CCC(c2c[nH]c3ccc(O)cc23)CC1
19.5% and 47.8%: max response [4, 17]
inactive: outcome [1] | outcome [2] | outcome [3] | activity change, negative = inhibition [4] 2.83% and 0.677% | Potency [5] | Potency [6] | Potency [11] | outcome [16]
active: Potency [9] 10 µM | Potency [12] 8.91 µM
24% and 52.3%: max response [4, 18]

O=C(O)c1cc[c]([Hg][Cl])cc1
inactive: outcome [1] | outcome [15] | outcome [3] | activity change, negative = inhibition [4] 1.37% | Potency [5] | Potency [6] | Potency [14]
-15.1%: max response [4, 18]
-16.6%: max response [4, 17]
active: Potency [7] 3.16 µM | Potency [8] 2.51 µM | Potency [9] 2.24 µM | Potency [10] 1.12 µM | Potency [11] 11.2 µM | Potency [12] 1.41 µM | Potency [13] 5.01 µM

NCC(CP(=O)(O)O)c1ccc(Cl)cc1 (centres undefined)
-42.3%: max response [4, 17]
inactive: outcome [3] | activity change, negative = inhibition [4] -3.32% | Potency [5] | Potency [6] | Potency [7] | Potency [8] | Potency [9] | Potency [10] | Potency [11] | Potency [12] | Potency [13]
-42.6%: max response [4, 18]

CN1CCc2cccc(Cl)c2CC1
-8.27%: max response [4, 17]
-8.1%: max response [4, 18]
inactive: outcome [1] | outcome [2] | outcome [3] | activity change, negative = inhibition [4] 0.882% | Potency [6] | Potency [14] | Potency [7] | Potency [9] | Potency [10] | Potency [11] | Potency [13] | outcome [16]
